Experimental data: article PMC5540273 (PLoS ONE, 2017)
Values joined by “and” are separate entries in the source; they are usually repeats but may differ in a detail not shown here. Equal entries are not always repeated. Where two headings read alike, the source gives them in different places.

Columns and labels:
KIT-autoinhibited = conditions: concentration: 1 μM, replicates: in singlicate, n = 1
KIT = conditions: concentration: 1 μM, replicates: in singlicate, n = 1
LATS1 = conditions: concentration: 1 μM, replicates: in singlicate, n = 1
LATS2 = conditions: concentration: 1 μM, replicates: in singlicate, n = 1
LCK = conditions: concentration: 1 μM, replicates: in singlicate, n = 1
LIMK1 = conditions: concentration: 1 μM, replicates: in singlicate, n = 1
LIMK2 = conditions: concentration: 1 μM, replicates: in singlicate; n = 1
LKB1 = tested on: T1, LKB1; conditions: concentration: 1 μM, replicates: in singlicate, n = 1
T1 construct: gene STK11

LOK = tested on: T2, LOK; conditions: concentration: 1 μM, replicates: in singlicate, n = 1
T2 construct: gene STK10

LRRK2 = conditions: concentration: 1 μM, replicates: in singlicate, n = 1
LTK = conditions: concentration: 1 μM, replicates: in singlicate, n = 1
LYN = conditions: concentration: 1 μM, replicates: in singlicate, n = 1
LZK = tested on: T3, LZK; conditions: concentration: 1 μM, replicates: in singlicate, n = 1
T3 construct: gene MAP3K13

MAK = conditions: concentration: 1 μM, replicates: in singlicate, n = 1
MAP3K15 = conditions: concentration: 1 μM, replicates: in singlicate, n = 1
MAP3K1 = conditions: concentration: 1 μM, replicates: in singlicate; n = 1
MAP3K2 = conditions: concentration: 1 μM, replicates: in singlicate, n = 1
MAP3K3 = conditions: concentration: 1 μM, replicates: in singlicate, n = 1
MAP3K4 = conditions: concentration: 1 μM, replicates: in singlicate, n = 1
MAP4K2 = conditions: concentration: 1 μM, replicates: in singlicate, n = 1
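Further: KINOMEscan kinase panel screen.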

c1ccc(-c2cc(-c3c[nH]nc3-c3ccccn3)ccn2)cc1 [GW576604]
%Inh (KIT-autoinhibited): 0% | %Inh (KIT): 9% | %Inh (LATS1): 0% | %Inh (LATS2): 0% | %Inh (LCK): 0% | %Inh (LIMK1): 0% | %Inh (LIMK2): 0% | %Inh (LKB1): 17% | %Inh (LOK): 0% | %Inh (LRRK2): 0% | %Inh (LTK): 19% | %Inh (LYN): 0% | %Inh (LZK): 10% | %Inh (MAK): 0% | %Inh (MAP3K15): 0% | %Inh (MAP3K1): 0% | %Inh (MAP3K2): 0% | %Inh (MAP3K3): 0% | %Inh (MAP3K4): 0% | %Inh (MAP4K2): 0%

N#Cc1ccc(-c2cc(-c3c[nH]nc3-c3ccccn3)ccn2)cc1 [GW693028]
%Inh (KIT-autoinhibited): 5% | %Inh (KIT): 6% | %Inh (LATS1): 0% | %Inh (LATS2): 0% | %Inh (LCK): 0% | %Inh (LIMK1): 16% | %Inh (LIMK2): 3% | %Inh (LKB1): 0% | %Inh (LOK): 0% | %Inh (LRRK2): 44% | %Inh (LTK): 0% | %Inh (LYN): 0% | %Inh (LZK): 0% | %Inh (MAK): 21% | %Inh (MAP3K15): 0% | %Inh (MAP3K1): 6% | %Inh (MAP3K2): 0% | %Inh (MAP3K3): 0% | %Inh (MAP3K4): 24% | %Inh (MAP4K2): 0%

[2H]C([2H])(c1cccc(C(F)(F)F)c1C)n1ccn2c(=O)nc(N3CCOCC3)cc12 [GSK2336394]
%Inh (KIT-autoinhibited): 0% | %Inh (KIT): 14% | %Inh (LATS1): 11% | %Inh (LATS2): 0% | %Inh (LCK): 25% | %Inh (LIMK1): 15% | %Inh (LIMK2): 0% | %Inh (LKB1): 0% | %Inh (LOK): 0% | %Inh (LRRK2): 0% | %Inh (LTK): 19% | %Inh (LYN): 0% | %Inh (LZK): 0% | %Inh (MAK): 17% | %Inh (MAP3K15): 0% | %Inh (MAP3K1): 0% | %Inh (MAP3K2): 5% | %Inh (MAP3K3): 0% | %Inh (MAP3K4): 25% | %Inh (MAP4K2): 0%

Cc1ccc(C(=O)NCC(N)=O)cc1-n1c(C)cc(OCc2ccc(F)cc2F)c(Br)c1=O
%Inh (KIT-autoinhibited): 0% | %Inh (KIT): 6% | %Inh (LATS1): 13% | %Inh (LATS2): 0% | %Inh (LCK): 25% | %Inh (LIMK1): 16% | %Inh (LIMK2): 0% | %Inh (LKB1): 0% | %Inh (LOK): 26% | %Inh (LRRK2): 0% | %Inh (LTK): 27% | %Inh (LYN): 18% | %Inh (LZK): 0% | %Inh (MAK): 11% | %Inh (MAP3K15): 0% | %Inh (MAP3K1): 0% | %Inh (MAP3K2): 0% | %Inh (MAP3K3): 0% | %Inh (MAP3K4): 22% | %Inh (MAP4K2): 0%

CN1c2ccc(CNc3ccc(F)cc3)cc2-c2c(cnn2C)S1(=O)=O
%Inh (KIT-autoinhibited): 15% | %Inh (KIT): 0% | %Inh (LATS1): 0% | %Inh (LATS2): 0% | %Inh (LCK): 7% | %Inh (LIMK1): 0% | %Inh (LIMK2): 0% | %Inh (LKB1): 8% | %Inh (LOK): 0% | %Inh (LRRK2): 0% | %Inh (LTK): 0% | %Inh (LYN): 3% | %Inh (LZK): 0% | %Inh (MAK): 3% | %Inh (MAP3K15): 0% | %Inh (MAP3K1): 0% | %Inh (MAP3K2): 11% | %Inh (MAP3K3): 25% | %Inh (MAP3K4): 12% | %Inh (MAP4K2): 0%

O=c1cc(N2CCOCC2)nc2n(Cc3cccc4ccccc34)ccn12 [GSK2333389]
%Inh (KIT-autoinhibited): 0% | %Inh (KIT): 11% | %Inh (LATS1): 0% | %Inh (LATS2): 0% | %Inh (LCK): 2% | %Inh (LIMK1): 0% | %Inh (LIMK2): 0% | %Inh (LKB1): 2% | %Inh (LOK): 0% | %Inh (LRRK2): 59% | %Inh (LTK): 0% | %Inh (LYN): 0% | %Inh (LZK): 0% | %Inh (MAK): 0% | %Inh (MAP3K15): 0% | %Inh (MAP3K1): 8% | %Inh (MAP3K2): 0% | %Inh (MAP3K3): 0% | %Inh (MAP3K4): 0% | %Inh (MAP4K2): 0%

COC(=O)Nc1nc2cc(Oc3ccc(NC(=O)Nc4cc(F)ccc4F)cc3)ccc2[nH]1.Cl [GW701424]
%Inh (KIT-autoinhibited): 30% | %Inh (KIT): 100% | %Inh (LATS1): 0% | %Inh (LATS2): 0% | %Inh (LCK): 57% | %Inh (LIMK1): 0% | %Inh (LIMK2): 0% | %Inh (LKB1): 0% | %Inh (LOK): 98.4% | %Inh (LRRK2): 0% | %Inh (LTK): 0% | %Inh (LYN): 19% | %Inh (LZK): 37% | %Inh (MAK): 18% | %Inh (MAP3K15): 0% | %Inh (MAP3K1): 0% | %Inh (MAP3K2): 2% | %Inh (MAP3K3): 0% | %Inh (MAP3K4): 0% | %Inh (MAP4K2): 0%

COc1ccc(CNC(=O)NC2CCN(c3ccnc(Nc4ccc(OC)cc4)n3)C2)cc1 (stereo not drawn) [GSK1379727]
%Inh (KIT-autoinhibited): 0% | %Inh (KIT): 16% | %Inh (LATS1): 6% | %Inh (LATS2): 0% | %Inh (LCK): 8% | %Inh (LIMK1): 0% | %Inh (LIMK2): 0% | %Inh (LKB1): 15% | %Inh (LOK): 0% | %Inh (LRRK2): 0% | %Inh (LTK): 0% | %Inh (LYN): 0% | %Inh (LZK): 0% | %Inh (MAK): 7% | %Inh (MAP3K15): 0% | %Inh (MAP3K1): 0% | %Inh (MAP3K2): 0% | %Inh (MAP3K3): 0% | %Inh (MAP3K4): 10% | %Inh (MAP4K2): 0%

Cl.Cl.Cl.Fc1ccc(-c2ncn(C3CCNCC3)c2-c2ccnc(Nc3ccccc3)n2)cc1 [SB-238039]
%Inh (KIT-autoinhibited; 1 µM): 2% and 0% | %Inh (KIT; 1 µM): 12% and 0% | %Inh (LATS1; 1 µM): 17% and 16% | %Inh (LATS2; 1 µM): 0% and 12% | %Inh (LCK; 1 µM): 69% and 32% | %Inh (LIMK1; 1 µM): 13% and 0% | %Inh (LIMK2): 0% | %Inh (LKB1; 1 µM): 55% and 23% | %Inh (LOK; 1 µM): 35% and 2% | %Inh (LRRK2; 1 µM): 27% and 0% | %Inh (LTK; 1 µM): 27% and 37% | %Inh (LYN; 1 µM): 42% and 15% | %Inh (LZK; 1 µM): 0% and 7% | %Inh (MAK; 1 µM): 3% and 41% | %Inh (MAP3K15; 1 µM): 0% and 4% | %Inh (MAP3K1): 0% | %Inh (MAP3K2; 1 µM): 63% and 27% | %Inh (MAP3K3; 1 µM): 69% and 98.9% | %Inh (MAP3K4; 1 µM): 2% and 0% | %Inh (MAP4K2; 1 µM): 36% and 7%

COc1ccc(Nc2nccc(N3CCC(NC(=O)Nc4cc(C)ccc4C)C3)n2)cc1 (stereo not drawn) [GSK1379741]
%Inh (KIT-autoinhibited): 0% | %Inh (KIT): 25% | %Inh (LATS1): 0% | %Inh (LATS2): 0% | %Inh (LCK): 0% | %Inh (LIMK1): 0% | %Inh (LIMK2): 0% | %Inh (LKB1): 0% | %Inh (LOK): 0% | %Inh (LRRK2): 0% | %Inh (LTK): 7% | %Inh (LYN): 73% | %Inh (LZK): 0% | %Inh (MAK): 28% | %Inh (MAP3K15): 0% | %Inh (MAP3K1): 11% | %Inh (MAP3K2): 5% | %Inh (MAP3K3): 0% | %Inh (MAP3K4): 23% | %Inh (MAP4K2): 0%

CCn1cnc2c(N)ncnc21 [GW345098]
%Inh (KIT-autoinhibited): 7% | %Inh (KIT): 20% | %Inh (LATS1): 0% | %Inh (LATS2): 21% | %Inh (LCK): 5% | %Inh (LIMK1): 26% | %Inh (LIMK2): 27% | %Inh (LKB1): 26% | %Inh (LOK): 25% | %Inh (LRRK2): 0% | %Inh (LTK): 16% | %Inh (LYN): 0% | %Inh (LZK): 3% | %Inh (MAK): 0% | %Inh (MAP3K15): 6% | %Inh (MAP3K1): 18% | %Inh (MAP3K2): 9% | %Inh (MAP3K3): 20% | %Inh (MAP3K4): 11% | %Inh (MAP4K2): 19%

Cc1cccc(Cn2ccn3c(=O)cc(N4CCOCC4)nc23)c1 [GSK2297542]
%Inh (KIT-autoinhibited): 1% | %Inh (KIT): 38% | %Inh (LATS1): 28% | %Inh (LATS2): 10% | %Inh (LCK): 26% | %Inh (LIMK1): 2% | %Inh (LIMK2): 10% | %Inh (LKB1): 21% | %Inh (LOK): 0% | %Inh (LRRK2): 0% | %Inh (LTK): 0% | %Inh (LYN): 0% | %Inh (LZK): 0% | %Inh (MAK): 32% | %Inh (MAP3K15): 0% | %Inh (MAP3K1): 8% | %Inh (MAP3K2): 8% | %Inh (MAP3K3): 0% | %Inh (MAP3K4): 0% | %Inh (MAP4K2): 0%
